# Measurements taken from PubChem BioAssay.
# For some of these results: Entries with a potency or affinity are not part of this list. The source made the active and inactive calls.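 Rule for the calls, unless noted: active = fluorescence ratio normalized to control raised more than 50% in primary screen plus both repeat runs; inactive = the rest.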
# What was measured:
# [1] = test system: TRPC4 beta (transient receptor potential cation channel C4), mouse; test: activators of mouse TRPC4 channel, confirmation, cell-based, Fluo4 calcium, HEK293 TRPC4beta/mu-opioid, duplicates, 10 µM (AID 2426); conditions: Fluo4 calcium fluorescence, at 10 µM; hits give high values;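 for activation: percent rise of integrated ratio over buffer wells lacking compound which define 0%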
# [2] = test system: transient receptor potential cation channel C4 beta (TRPC4), mouse; test: activators of mouse TRPC4 channel, confirmation, cell-based, second round, Fluo4, HEK293 TRPC4beta/mu-opioid, 1 µM (AID 2461;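 active = primary screen active and over 50% activation in each of two duplicate runs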;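 for activation: 0% = wells without test compound as baseline of integrated fluorescence ratio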); conditions: Fluo4 calcium fluorescence, at 1 µM; hits give high values
# [3] = test system: TRPC4 (transient receptor potential cation channel C4 beta), mouse; test: positive allosteric modulators of mouse TRPC4, confirmation, cell-based, second round, Fluo-4, HEK293 TRPC4beta/mu-opioid, 1 µM (AID 2554;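 active = primary screen hit whose fluorescence ratio, in both repeats, exceeds the weak agonist control mean by 3 SD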); conditions: DAMGO EC20, Fluo-4 calcium flux, at 1 µM; hits give high values
# [4] = test system: TRPC4 beta (transient receptor potential cation channel C4), mouse; test: positive allosteric modulators of mouse TRPC4, confirmation, cell-based, Fluo-4, HEK293 TRPC4beta/mu-opioid (AID 2555;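 active = primary screen hit whose calcium fluorescence ratio, in both repeats, exceeds the weak agonist control mean by 3 SD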); conditions: DAMGO EC20, Fluo-4 calcium flux, at 10 µM; hits give high values
# [5] = target: Short transient receptor potential channel 4 (Mus musculus) (UniProt Q9QUQ5); test: inhibitors of mouse TRPC4 channel, confirmation, cell-based, Fluo4, HEK293 TRPC4beta/mu-opioid (AID 2636;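 active = calcium signal cut by more than 3 SD below the full-agonist control yet still positive, in both repeats and the earlier primary screen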); conditions: DAMGO, Fluo4 calcium flux, at 10 µM; hits give high values
# Sequence of Short transient receptor potential channel 4 (Mus musculus) (Q9QUQ5 whole entry, looked up): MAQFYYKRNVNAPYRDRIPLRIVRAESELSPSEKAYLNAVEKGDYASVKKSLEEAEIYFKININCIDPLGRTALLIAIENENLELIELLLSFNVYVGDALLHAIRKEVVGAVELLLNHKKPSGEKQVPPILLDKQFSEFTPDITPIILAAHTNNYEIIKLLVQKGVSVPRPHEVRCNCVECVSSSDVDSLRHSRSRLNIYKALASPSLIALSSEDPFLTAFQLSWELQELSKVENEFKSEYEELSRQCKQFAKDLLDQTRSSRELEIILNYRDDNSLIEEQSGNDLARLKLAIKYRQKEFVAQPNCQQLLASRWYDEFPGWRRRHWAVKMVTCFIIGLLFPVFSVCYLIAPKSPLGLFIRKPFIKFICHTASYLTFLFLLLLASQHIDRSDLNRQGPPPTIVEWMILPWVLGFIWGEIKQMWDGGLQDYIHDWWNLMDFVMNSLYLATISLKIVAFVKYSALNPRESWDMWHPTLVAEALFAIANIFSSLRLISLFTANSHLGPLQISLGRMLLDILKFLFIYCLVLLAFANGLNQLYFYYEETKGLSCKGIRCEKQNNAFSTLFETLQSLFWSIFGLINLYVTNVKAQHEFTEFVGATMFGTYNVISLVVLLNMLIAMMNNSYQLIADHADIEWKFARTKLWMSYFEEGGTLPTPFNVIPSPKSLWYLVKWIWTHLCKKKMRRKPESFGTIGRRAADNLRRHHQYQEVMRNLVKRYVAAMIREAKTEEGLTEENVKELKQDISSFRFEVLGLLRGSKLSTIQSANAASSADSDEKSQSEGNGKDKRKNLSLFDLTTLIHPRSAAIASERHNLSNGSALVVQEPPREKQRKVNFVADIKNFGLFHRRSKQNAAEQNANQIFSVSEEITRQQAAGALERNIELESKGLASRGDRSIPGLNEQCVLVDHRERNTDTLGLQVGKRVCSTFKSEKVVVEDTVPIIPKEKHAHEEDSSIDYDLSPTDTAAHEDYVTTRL
# [6] = target: Short transient receptor potential channel 4 (Mus musculus) (UniProt Q9QUQ5); test: inhibitors of mouse TRPC4 channel, confirmation, cell-based, second round, Fluo4, HEK293 TRPC4beta/mu-opioid, 1 µM (AID 2637;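 active = calcium signal ratio cut to more than 3 SD under the fully stimulated control mean yet still positive, in both repeats and the primary screen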); conditions: Fluo4 calcium flux, DAMGO, at 1 µM; hits give high values
# [7] = target: Short transient receptor potential channel 4 (Mus musculus) (UniProt Q9QUQ5); test: TRPC4 positive allosteric modulators, dose response, cell-based, HEK293 TRPC4/mu-opioid, Fluo-4 calcium, EC20 DAMGO (AID 434941;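 active = earlier screen potentiator hit that boosts the TRPC4 ion channel at some dose, with a dose response; inactive = no potentiation, no dose response, or not a prior hit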;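 note: calcium entry triggered by an EC20 dose of DAMGO at the co-expressed mu-opioid receptor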)
# [8] = target: Short transient receptor potential channel 4 (Mus musculus) (UniProt Q9QUQ5); test: mouse TRPC4 channel inhibitors, dose response, cell-based, HEK293 TRPC4/mu-opioid, Fluo-4 calcium (AID 434942;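 active = primary screen inhibitor hit that blocks the TRPC4 channel at some tested dose, yielding a dose curve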)
# [9] = target: Short transient receptor potential channel 6 (Mus musculus) (UniProt Q61143); test: inhibition of mouse TRPC6 channel, confirmation, selectivity assay for TRPC4 inhibitor project, cell-based, HEK293, membrane potential dye, duplicate (AID 434948;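 active = active in primary screen and both duplicates, each dropping signal beyond three positive-control SD with fluorescence still positive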); conditions: HEK293 TRPC6, membrane potential dye fluorescence, at 10 µM, stimulated with maximal-effect acetylcholine; hits give high values
# Sequence of Short transient receptor potential channel 6 (Mus musculus) (Q61143 whole entry, looked up): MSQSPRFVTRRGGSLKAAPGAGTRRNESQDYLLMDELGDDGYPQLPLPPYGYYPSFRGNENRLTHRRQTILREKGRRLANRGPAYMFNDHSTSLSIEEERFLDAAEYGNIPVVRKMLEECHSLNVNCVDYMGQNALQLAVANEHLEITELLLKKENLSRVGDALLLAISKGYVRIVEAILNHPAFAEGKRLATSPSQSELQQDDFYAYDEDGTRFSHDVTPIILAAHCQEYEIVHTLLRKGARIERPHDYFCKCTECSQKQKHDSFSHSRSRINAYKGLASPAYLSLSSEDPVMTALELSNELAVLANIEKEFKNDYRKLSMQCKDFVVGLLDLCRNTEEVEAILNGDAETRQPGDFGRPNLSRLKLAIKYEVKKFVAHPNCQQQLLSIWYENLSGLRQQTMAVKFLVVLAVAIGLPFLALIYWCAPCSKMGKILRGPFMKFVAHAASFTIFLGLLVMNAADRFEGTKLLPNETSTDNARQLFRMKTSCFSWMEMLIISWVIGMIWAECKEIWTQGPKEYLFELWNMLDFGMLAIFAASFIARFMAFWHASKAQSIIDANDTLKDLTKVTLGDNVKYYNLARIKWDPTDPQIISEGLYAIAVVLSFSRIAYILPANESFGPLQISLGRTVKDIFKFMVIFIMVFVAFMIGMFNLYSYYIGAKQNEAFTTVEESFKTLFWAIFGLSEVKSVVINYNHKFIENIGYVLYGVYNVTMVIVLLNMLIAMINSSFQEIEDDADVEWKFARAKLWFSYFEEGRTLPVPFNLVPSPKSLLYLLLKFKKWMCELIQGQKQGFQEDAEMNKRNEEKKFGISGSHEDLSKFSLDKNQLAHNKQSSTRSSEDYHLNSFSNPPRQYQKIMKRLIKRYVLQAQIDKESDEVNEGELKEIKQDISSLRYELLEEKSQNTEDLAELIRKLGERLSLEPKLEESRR
# [10] = target: Short transient receptor potential channel 6 (Mus musculus) (UniProt Q61143); test: activation of mouse TRPC6 channel, confirmation, selectivity assay for TRPC4 activator project, cell-based, HEK293, membrane potential dye, duplicate (AID 434950;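 active = membrane potential signal rise above negative control mean plus 3 SD in both duplicates, also active in the earlier TRPC4 screen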;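 for activation: 0% = buffer only wells and 100% = acetylcholine maximal-effect wells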); conditions: HEK293 TRPC6, membrane potential fluorescence, at 10 µM; hits give high values
# [11] = target: Short transient receptor potential channel 6 (Mus musculus) (UniProt Q61143); test: TRPC6 potentiation by TRPC4 potentiator hits, confirmation, selectivity assay for TRPC4 potentiator project, HEK293 cells, membrane potential dye, duplicate (AID 434952;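 active = compound raising the membrane signal above positive-control mean plus 3 SD in both repeats, and a primary screen hit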); conditions: HEK293 TRPC6, membrane potential dye fluorescence, at 10 µM, maximal acetylcholine added after compound; hits give high values
# [12] = target: Short transient receptor potential channel 4 (Mus musculus) (UniProt Q9QUQ5); test: calcium flux activators in TRPC4/5HT1a cells, counter-screen for TRPC4 activator project, cell-based, second counter screen, HEK293 TRPC4/5HT1a, Fluo-4 (AID 434977;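 active = calcium signal rise above buffer-control mean plus 5 SD in both duplicates, and also a hit in the primary screen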;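 for activation: plate controls were assay buffer for no effect and maximal serotonin response for full effect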); conditions: Fluo-4 calcium flux, at 10 µM; hits give high values
# [13] = calcium flux inhibitors in TRPC4/5HT1a cells, confirmation, counter-screen for TRPC4 inhibitor project, cell-based, second counter screen, HEK293 TRPC4/5HT1a, Fluo-4 (AID 434978;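 active = primary screen active whose calcium signal fell more than 3 SD beyond the full-serotonin control mean in both duplicate plates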;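 note: serotonin given first at submaximal then at maximal dose after compound preincubation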); conditions: Fluo-4 calcium flux, at 10 µM, serotonin added to trigger calcium flux; hits give high values
# [14] = test system: TRPC4 (mouse), co-expressed with 5HT1a in HEK293; test: calcium flux potentiators in TRPC4/5HT1a cells, confirmation, counter-screen for TRPC4 potentiator project, cell-based, second counter screen, HEK293 TRPC4/5HT1a, Fluo-4 (AID 434979;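 active = signal rise over 3 SD above mean of control wells given weak agonist, in both repeats and first screen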); conditions: Fluo-4 calcium flux, at 10 µM, serotonin added at its EC20 dose; hits give high values
# [15] = calcium flux activation in mu-opioid HEK293 cells, confirmation, counter-screen for TRPC4 activator project, cell-based, HEK293 mu-opioid receptor line (AID 449723;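 active = hit in primary screen, with calcium signal over 5 SD above buffer well mean in both duplicates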;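 note: counter screen cells carry the mu-opioid receptor alone and lack TRPC4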); conditions: Fluo-4 calcium fluorescence, at 10 µM; hits give high values
# [16] = calcium flux enhancement in mu-opioid HEK293 cells, confirmation, counter-screen for TRPC4 allosteric potentiator project, cell-based, HEK293 mu-opioid receptor line (AID 449724;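 active = calcium signal rise more than 3 SD above the low-dose agonist control mean, in both duplicate plates and the primary screen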); conditions: Fluo-4 calcium flux, at 10 µM, compound added before EC20 DAMGO stimulus; hits give high values
smiles,measurement,setting,value
CCOC(=O)[C@@H]1CCNC[C@@H]1c1ccccc1,activation,[1],217% (active)
same,activation,[2],83% (active)
same,outcome,[3],inactive
same,outcome,[4],inactive
same,outcome,[5],inactive
same,outcome,[6],inactive
same,outcome,[7],inactive
same,outcome,[8],inactive
same,outcome,[9],inactive
same,activation,[10],30.5% (active)
same,outcome,[11],inactive
same,outcome,[12],inactive
same,outcome,[13],inactive
same,outcome,[14],inactive
same,outcome,[15],inactive
same,outcome,[16],inactive
CC1(c2ccc(Cl)cc2Cl)OCC(Cn2ccnc2)O1 (configuration not stated),activation,[1],89% (active)
same,outcome,[2],inactive
same,outcome,[3],inactive
same,outcome,[4],inactive
same,outcome,[5],inactive
same,outcome,[6],inactive
same,outcome,[7],inactive
same,outcome,[8],inactive
same,outcome,[9],inactive
same,activation,[10],48.5% (active)
same,outcome,[11],inactive
same,activation,[12],19.9% (active)
same,outcome,[13],inactive
same,outcome,[14],inactive
same,outcome,[15],inactive
same,outcome,[16],inactive
CCCCC(=O)NNC(=S)NC(=O)c1ccc(C)cc1,activation,[1],240% (active)
same,outcome,[2],inactive
same,outcome,[3],inactive
same,outcome,[4],inactive
same,outcome,[5],inactive
same,outcome,[6],inactive
same,outcome,[7],inactive
same,outcome,[8],inactive
same,outcome,[9],inactive
same,outcome,[10],inactive
same,outcome,[11],inactive
same,activation,[12],15% (active)
same,outcome,[13],inactive
same,outcome,[14],inactive
same,outcome,[15],inactive
same,outcome,[16],inactive
CCCCN(C)CCCNC(=O)CN1N=C(c2ccc(Cl)cc2)CCC1=O,outcome,[1],inactive
same,outcome,[2],inactive
same,outcome,[3],inactive
same,outcome,[4],inactive
same,outcome,[5],inactive
same,outcome,[6],inactive
same,outcome,[7],inactive
same,outcome,[8],inactive
same,outcome,[9],inactive
same,activation,[10],30% (active)
same,outcome,[11],inactive
same,activation,[12],16.6% (active)
same,outcome,[13],inactive
same,potentiation,[14],21.3% (active)
same,outcome,[15],inactive
same,outcome,[16],inactive
CCCCN(CC)CCCNC(=O)Cn1nc(Cc2ccncc2)c2ccccc2c1=O,activation,[1],162% (active)
same,activation,[2],120% (active)
same,outcome,[3],inactive
same,outcome,[4],inactive
same,outcome,[5],inactive
same,outcome,[6],inactive
same,outcome,[7],inactive
same,outcome,[8],inactive
same,outcome,[9],inactive
same,activation,[10],31.5% (active)
same,outcome,[11],inactive
same,activation,[12],53.7% (active)
same,outcome,[13],inactive
same,outcome,[14],inactive
same,outcome,[15],inactive
same,outcome,[16],inactive
O=C(COc1ccccc1)NNC(=S)NC(=O)c1ccc(Cl)cc1Cl,activation,[1],63% (active)
same,outcome,[2],inactive
same,outcome,[3],inactive
same,outcome,[4],inactive
same,outcome,[5],inactive
same,outcome,[6],inactive
same,outcome,[7],inactive
same,outcome,[8],inactive
same,outcome,[9],inactive
same,outcome,[10],inactive
same,outcome,[11],inactive
same,activation,[12],44.7% (active)
same,outcome,[13],inactive
same,outcome,[14],inactive
same,outcome,[15],inactive
same,outcome,[16],inactive
C=CCn1c(CCNC(=O)C(C)(C)C)nc2ccccc21,activation,[1],151% (active)
same,outcome,[2],inactive
same,outcome,[3],inactive
same,outcome,[4],inactive
same,outcome,[5],inactive
same,outcome,[6],inactive
same,outcome,[7],inactive
same,outcome,[8],inactive
same,outcome,[9],inactive
same,activation,[10],37% (active)
same,outcome,[11],inactive
same,activation,[12],30.7% (active)
same,outcome,[13],inactive
same,outcome,[14],inactive
same,outcome,[15],inactive
same,outcome,[16],inactive
